# Reference: the supplement of paper PMC8387472
# Structures can show the parent of a compound that is named as a salt. ± gives the standard deviation of the averaged measurements.
# System: mESC LDLR-Dup GFP reporter (SpCas9 MH-deletion repair)
# Assay: fraction of GFP+ cells relative to DMSO control (fold change); higher = more MH-deletion repair to in-frame LDLR (or more editing)
# Conditions: 2 µM; 7 days post-transfection
row,Compound,fraction of GFP+ cells
1,O=C(O)[C@]1(Cc2cccc(Nc3nccs3)n2)CC[C@@H](Oc2cccc(Cl)c2F)CC1,1.82 ± 0.2
2,CNNCc1ccc(C(=O)NC(C)C)cc1 [Procarbazine HCl],1.04 ± 0.053
3,CC(NC(=O)c1ccccc1/N=C/c1c(O)ccc2ccccc12)c1ccccc1 (stereo unspecified) [Sirtinol],1.45 ± 0.24
4,C/C(=C\C(=O)Nc1ccccc1C(=O)O)c1ccc2ccccc2c1,0.984 ± 0.45
5,O=c1cc(N2CCOCC2)oc2c1ccc1ccccc12,0.548 ± 0.39
6,Cn1nnc2c(C(N)=O)ncn2c1=O [Temozolomide],0.998 ± 0.33
7,CC(C)NC(=O)COc1cccc(-c2nc(Nc3ccc4[nH]ncc4c3)c3ccccc3n2)c1,1.21 ± 1.4
8,O=c1cc(-c2cccc3c2Sc2ccccc2S3)oc(N2CCOCC2)c1,0.661 ± 0.19
9,Cc1cn([C@H]2C[C@H](N=[N+]=[N-])[C@@H](CO)O2)c(=O)[nH]c1=O [Zidovudine],1.09 ± 0.18
10,O=C(NCc1cccc(O)c1)Nc1nc(-c2ccncc2)cs1,1.11 ± 0.49
11,COc1ccc(Cn2ccc3ccc(C(=O)NO)cc32)cc1,0.5 ± 0.072
12,O=C(COc1cccc2c(=O)[nH]ccc12)c1ccccc1,0.936 ± 0.095
13,C=C1C(=O)O[C@@H]2/C=C(\C)CC/C=C(\C)CC[C@@H]12 [Costunolide],1.22 ± 0.2
14,Cc1cc(N2C[C@@H](C)N[C@@H](C)C2)ncc1-c1ccc(-c2nc3c(ccn3C)c(=O)[nH]2)cc1,0.927 ± 0.33
15,O=C(Nc1ccccc1-c1cn2c(CN3CC[C@@H](O)C3)csc2n1)c1ccc2ccccc2c1,1.45 ± 0.4
16,S=P(N1CC1)(N1CC1)N1CC1 [Thiotepa],0.905 ± 0.27
